According to PubChem BioAssay AID1159580 (chemical genetic matrix, 2015):
Among all 5,500 compounds or so, about 2,000 (36%) were called active. Another 18% or so got no clear call; they are omitted. This is one part of the list. A number with no mark means an inactive call. Cut-off read from the data, not from the text of the source: active = normalized growth mostly below about 0.91 (no sharp cut-off); inconclusive = no clear call, values can overlap the other calls; inactive = mostly above about 0.92.

Test: chemical genetic growth profiling, strain panel (AID 1159580);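 note: tested at 20 µM; growth read once vehicle control cultures reached saturation at 30 °C; 1 = growth at the plate median or of vehicle wells; lower values mean less growth of the strain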
Settings: growth OD

O=C1CN(/N=C\c2ccc([N+](=O)[O-])o2)C(=O)N1
normalized growth (S. cerevisiae deletion strains, locus YJR075W, strain HOC1, hits give low values): 0.986
normalized growth (S. cerevisiae deletion strains, locus YKL009W, strain mrt4, hits give low values): 0.967
normalized growth (S. cerevisiae deletion strains, locus YKL068W, hits give low values): 1
normalized growth (S. cerevisiae deletion strains, locus YKL085W, strain MDH1 (second series), hits give low values): 0.991
normalized growth (S. cerevisiae deletion strains, locus YKL085W, strain MDH1, hits give low values): 0.991
normalized growth (S. cerevisiae deletion strains, locus YKL160W, strain elf1, hits give low values): 0.985
normalized growth (S. cerevisiae deletion strains, locus YKL190W, strain CNB1, hits give low values): 0.996
normalized growth (S. cerevisiae deletion strains, locus YKR001C, strain vps1, hits give low values): 0.965
normalized growth (S. cerevisiae deletion strains, locus YKR026C, strain gcn3, hits give low values): 0.979
normalized growth (S. cerevisiae deletion strains, locus YKR091W, strain srl3, hits give low values): 0.979
normalized growth (S. cerevisiae deletion strains, locus YLL001W, strain dnm1, hits give low values): 1
normalized growth (S. cerevisiae deletion strains, locus YLL026W, hits give low values): 0.992
normalized growth (S. cerevisiae deletion strains, locus YLL041C, strain sdh2, hits give low values): 0.978
normalized growth (S. cerevisiae deletion strains, locus YLR027C, strain aat2, hits give low values): 0.975
normalized growth (S. cerevisiae deletion strains, locus YLR039C, strain RIC1, hits give low values): 0.983
normalized growth (S. cerevisiae deletion strains, locus YLR058C, strain SHM2, hits give low values): 1.01
normalized growth (S. cerevisiae deletion strains, locus YLR102C, strain apc9, hits give low values): 0.993
normalized growth (S. cerevisiae deletion strains, locus YLR113W, strain HOG1, hits give low values): 0.968
normalized growth (S. cerevisiae deletion strains, locus YLR221C, strain rsa3, hits give low values): 0.976
normalized growth (S. cerevisiae deletion strains, locus YLR258W, strain gsy2, hits give low values): 0.975
normalized growth (S. cerevisiae deletion strains, locus YLR262C, strain YPT6 (second series), hits give low values): 0.976
normalized growth (S. cerevisiae deletion strains, locus YLR262C, strain YPT6, hits give low values): 1.04
normalized growth (S. cerevisiae deletion strains, locus YLR268W, strain sec22, hits give low values): 0.996
normalized growth (S. cerevisiae deletion strains, locus YLR320W, strain mms22, hits give low values): 0.935
normalized growth (S. cerevisiae deletion strains, locus YLR330W, strain CHS5, hits give low values): 1
normalized growth (S. cerevisiae deletion strains, locus YLR342W, strain FKS1 (second series), hits give low values): 0.983
normalized growth (S. cerevisiae deletion strains, locus YLR342W, strain FKS1, hits give low values): 0.979
normalized growth (S. cerevisiae deletion strains, locus YLR357W, strain rsc2, hits give low values): 0.954
normalized growth (S. cerevisiae deletion strains, locus YLR370C, strain arc18, hits give low values): 0.985
normalized growth (S. cerevisiae deletion strains, locus YLR371W, strain rom2, hits give low values): 1.01
normalized growth (S. cerevisiae deletion strains, locus YLR384C, strain iki3, hits give low values): 0.986
normalized growth (S. cerevisiae deletion strains, locus YLR418C, strain cdc73, hits give low values): 0.885
normalized growth (S. cerevisiae deletion strains, locus YML016C, strain PPZ1, hits give low values): 0.998
normalized growth (S. cerevisiae deletion strains, locus YML032C, strain rad52, hits give low values): 0.929
normalized growth (S. cerevisiae deletion strains, locus YML120C, strain ndi1, hits give low values): 0.982
normalized growth (S. cerevisiae deletion strains, locus YML124C, strain tub3, hits give low values): 0.991
normalized growth (S. cerevisiae deletion strains, locus YMR058W, strain fet3, hits give low values): 0.898 (active)
normalized growth (S. cerevisiae deletion strains, locus YMR078C, strain ctf18, hits give low values): 0.989
normalized growth (S. cerevisiae deletion strains, locus YMR125W, strain sto1, hits give low values): 0.943
normalized growth (S. cerevisiae deletion strains, locus YMR129W, hits give low values): 0.965
normalized growth (S. cerevisiae deletion strains, locus YMR205C, strain PFK2, hits give low values): 0.993
normalized growth (S. cerevisiae deletion strains, locus YMR223W, strain ubp8, hits give low values): 0.949
normalized growth (S. cerevisiae deletion strains, locus YMR231W, strain pep5, hits give low values): 0.985
normalized growth (S. cerevisiae deletion strains, locus YMR263W, strain SAP30, hits give low values): 0.977
normalized growth (S. cerevisiae deletion strains, locus YMR307W, strain GAS1, hits give low values): 0.973
normalized growth (S. cerevisiae deletion strains, locus YNL067W, strain RPL9B, hits give low values): 0.982
normalized growth (S. cerevisiae deletion strains, locus YNL071W, strain lat1, hits give low values): 0.959
normalized growth (S. cerevisiae deletion strains, locus YNL128W, strain TEP1, hits give low values): 0.974
normalized growth (S. cerevisiae deletion strains, locus YNL153C, strain GIM3, hits give low values): 0.966
normalized growth (S. cerevisiae deletion strains, locus YNL183C, strain NPR1, hits give low values): 0.879
normalized growth (S. cerevisiae deletion strains, locus YNL209W, strain ssb2, hits give low values): 0.975
normalized growth (S. cerevisiae deletion strains, locus YNL233W, strain BNI4, hits give low values): 0.995
normalized growth (S. cerevisiae deletion strains, locus YNL248C, strain rpa49, hits give low values): 0.923
normalized growth (S. cerevisiae deletion strains, locus YNL250W, strain rad50, hits give low values): 0.877 (active)
normalized growth (S. cerevisiae deletion strains, locus YNL271C, strain bni1, hits give low values): 0.998
normalized growth (S. cerevisiae deletion strains, locus YNL298W, strain CLA4, hits give low values): 0.991
normalized growth (S. cerevisiae deletion strains, locus YNL307C, strain MCK1, hits give low values): 0.952
normalized growth (S. cerevisiae deletion strains, locus YNL322C, strain KRE1 (second series), hits give low values): 0.98
normalized growth (S. cerevisiae deletion strains, locus YNL322C, strain KRE1, hits give low values): 1.01
normalized growth (S. cerevisiae deletion strains, locus YNR049C, strain mso1, hits give low values): 0.984
normalized growth (S. cerevisiae deletion strains, locus YNR052C, strain pop2, hits give low values): 0.998
normalized growth (S. cerevisiae deletion strains, locus YOL006C, strain TOP1, hits give low values): 1.03
normalized growth (S. cerevisiae deletion strains, locus YOL012C, strain htz1): 0.88
normalized growth (S. cerevisiae deletion strains, locus YOL147C, strain pex11, hits give low values): 0.999
normalized growth (S. cerevisiae deletion strains, locus YOR001W, strain rrp6, hits give low values): 0.977
normalized growth (S. cerevisiae deletion strains, locus YOR061W, strain CKA2, hits give low values): 0.998
normalized growth (S. cerevisiae deletion strains, locus YOR069W, strain VPS5, hits give low values): 0.999
normalized growth (S. cerevisiae deletion strains, locus YOR070C, strain gyp1, hits give low values): 0.98
normalized growth (S. cerevisiae deletion strains, locus YOR080W, strain dia2, hits give low values): 0.983
normalized growth (S. cerevisiae deletion strains, locus YOR083W, strain WHI5, hits give low values): 1
normalized growth (S. cerevisiae deletion strains, locus YOR106W, strain vam3, hits give low values): 0.969
normalized growth (S. cerevisiae deletion strains, locus YOR136W, strain idh2, hits give low values): 0.983
normalized growth (S. cerevisiae deletion strains, locus YOR144C, strain elg1, hits give low values): 1.02
normalized growth (S. cerevisiae deletion strains, locus YOR184W, strain ser1, hits give low values): 0.932
normalized growth (S. cerevisiae deletion strains, locus YOR231W, strain MKK1, hits give low values): 0.889
normalized growth (S. cerevisiae deletion strains, locus YOR265W, strain rbl2, hits give low values): 0.979
normalized growth (S. cerevisiae deletion strains, locus YOR270C, strain vph1, hits give low values): 0.874
normalized growth (S. cerevisiae deletion strains, locus YOR290C, strain snf2, hits give low values): 0.961
normalized growth (S. cerevisiae deletion strains, locus YOR316C, strain cot1, hits give low values): 0.999
normalized growth (S. cerevisiae deletion strains, locus YPL051W, strain arl3, hits give low values): 0.979
normalized growth (S. cerevisiae deletion strains, locus YPL055C, strain LGE1, hits give low values): 0.97
normalized growth (S. cerevisiae deletion strains, locus YPL078C, strain atp4, hits give low values): 0.956
normalized growth (S. cerevisiae deletion strains, locus YPL106C, strain sse1, hits give low values): 0.964
normalized growth (S. cerevisiae deletion strains, locus YPL240C, strain hsp82, hits give low values): 0.974
normalized growth (S. cerevisiae deletion strains, locus YPL241C, strain CIN2, hits give low values): 0.996
normalized growth (S. cerevisiae deletion strains, locus YPL256C, strain CLN2, hits give low values): 0.956
normalized growth (S. cerevisiae deletion strains, locus YPR119W, strain clb2, hits give low values): 1
normalized growth (S. cerevisiae deletion strains, locus YPR141C, strain kar3, hits give low values): 1.01
normalized growth (S. cerevisiae deletion strains, locus YPR163C, strain tif3, hits give low values): 1
normalized growth (S. cerevisiae deletion strains, locus YPR167C, strain met16, hits give low values): 1
normalized growth (S. cerevisiae deletion strains, strain wtn01, hits give low values): 0.99
normalized growth (S. cerevisiae strains, strain wild type, hits give low values): 0.997
